Reference: PubChem BioAssay AID1159580 (chemical genetic matrix, 2015)
Out of some 5,500 compounds screened, about 2,000 (36%) were called active. Another 18% or so got no clear call; they are omitted. No stated cut-off is given here; in the data, active means normalized growth mostly below about 0.91 (no sharp cut-off); inconclusive means no clear call, values can overlap the other calls; inactive means mostly above about 0.92. The list shows a part of the results.

Experiment: chemical genetic growth profiling, strain panel (AID 1159580);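 further: tested at 20 µM; growth read once vehicle control cultures reached saturation at 30 °C; 1 = growth at the plate median or of vehicle wells; lower values mean less growth of the strain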
Settings: S. cerevisiae deletion strains, growth OD
[1] = locus YAR019C, strain CDC15, active compounds read low
[2] = locus YBL105C, strain PKC1, active compounds read low
[3] = locus YBR135W, strain CKS1, active compounds read low
[4] = locus YBR136W, strain MEC1, active compounds read low
[5] = locus YBR160W, strain CDC28, active compounds read low
[6] = locus YDL017W, strain CDC7, active compounds read low
[7] = locus YDL028C, strain MPS1, active compounds read low
[8] = locus YDL101C, strain DUN1, active compounds read low
[9] = locus YDL108W, strain KIN28, active compounds read low
[10] = locus YDL132W, strain cdc53, active compounds read low
[11] = locus YDL214C, strain PRR2, active compounds read low
[12] = locus YDR052C, strain DBF4, active compounds read low
[13] = locus YDR054C, strain cdc34, active compounds read low
[14] = locus YDR226W, strain ADK1, active compounds read low
[15] = locus YDR477W, strain SNF1, active compounds read low
[16] = locus YER123W, strain YCK3, active compounds read low
[17] = locus YER133W, strain GLC7, active compounds read low
[18] = locus YFL009W, strain cdc4, active compounds read low
[19] = locus YFL029C, strain CAK1, active compounds read low
[20] = locus YFR003C, strain YPI1, active compounds read low
[21] = locus YFR019W, strain FAB1, active compounds read low
[22] = locus YFR028C, strain CDC14, active compounds read low
[23] = locus YGR040W, strain KSS1, active compounds read low
[24] = locus YGR052W, strain FMP48, active compounds read low
[25] = locus YGR092W, strain DBF2, active compounds read low
[26] = locus YHR030C, strain SLT2, active compounds read low
[27] = locus YHR079C, strain IRE1, active compounds read low
[28] = locus YHR082C, strain KSP1, active compounds read low
[29] = locus YHR205W, strain SCH9, active compounds read low
[30] = locus YIL147C, strain SLN1, active compounds read low
[31] = locus YJL095W, strain BCK1, active compounds read low
[32] = locus YJL128C, strain PBS2, active compounds read low
[33] = locus YJL157C, strain FAR1, active compounds read low
[34] = locus YJR016C, strain ILV3, active compounds read low
[35] = locus YJR066W, strain TOR1 (second series), active compounds read low
[36] = locus YJR066W, strain TOR1, active compounds read low
[37] = locus YKL048C, strain ELM1, active compounds read low
[38] = locus YKL067W, strain YNK1, active compounds read low
[39] = locus YKL101W, strain HSL1, active compounds read low
[40] = locus YKL193C, strain SDS22, active compounds read low
[41] = locus YKL203C, strain TOR2, active compounds read low
[42] = locus YLR113W, strain HOG1, active compounds read low
[43] = locus YLR133W, strain CKI1, active compounds read low
[44] = locus YLR403W, strain SFP1, active compounds read low
[45] = locus YML070W, strain DAK1, active compounds read low
[46] = locus YMR001C, strain CDC5, active compounds read low
[47] = locus YMR205C, strain PFK2 (second series), active compounds read low
[48] = locus YMR277W, strain FCP1, active compounds read low
[49] = locus YNL006W, strain LST8, active compounds read low
[50] = locus YNL020C, strain ARK1, active compounds read low
[51] = locus YNL161W, strain CBK1, active compounds read low
[52] = locus YNL183C, strain NPR1, active compounds read low
[53] = locus YNL207W, strain RIO2, active compounds read low
[54] = locus YNL222W, strain SSU72, active compounds read low
[55] = locus YNL307C, strain MCK1 (second series), active compounds read low
[56] = locus YOL078W, strain AVO1, active compounds read low
[57] = locus YOL136C, strain PFK27, active compounds read low
[58] = locus YOR061W, strain CKA2, active compounds read low
[59] = locus YOR119C, strain RIO1, active compounds read low
[60] = locus YOR231W, strain MKK1, active compounds read low
[61] = locus YOR329C, strain SCD5, active compounds read low
[62] = locus YPL031C, strain PHO85, active compounds read low
[63] = locus YPL153C, strain RAD53, active compounds read low
[64] = locus YPL204W, strain HRR25, active compounds read low
[65] = locus YPL209C, strain IPL1, active compounds read low
[66] = locus YPL256C, strain CLN2, active compounds read low
[67] = locus YPR025C, strain CCL1, active compounds read low
[68] = locus YPR106W, strain ISR1, active compounds read low
[69] = locus YPR111W, strain DBF20, active compounds read low
[70] = strain NNK1, active compounds read low
[71] = strain TSCII, active compounds read low

Measured: normalized growth

CC1=CC(=O)N(c2ccc(OC(F)(F)F)cc2)C1=O
inactive: [32] 0.9 | [68] 0.901 | [69] 0.907 | [70] 0.893
active: [1] 0.852 | [2] 0.873 | [3] 0.857 | [4] 0.87 | [5] 0.873 | [6] 0.872 | [7] 0.857 | [8] 0.869 | [9] 0.868 | [10] 0.847 | [11] 0.467 | [12] 0.883 | [13] 0.853 | [14] 0.862 | [15] 0.377 | [16] 0.281 | [17] 0.339 | [18] 0.849 | [19] 0.837 | [20] 0.878 | [21] 0.512 | [22] 0.865 | [23] 0.384 | [24] 0.421 | [25] 0.217 | [26] 0.283 | [27] 0.35 | [28] 0.316 | [29] 0.331 | [30] 0.873 | [31] 0.302 | [33] 0.487 | [34] 0.862 | [35] 0.39 | [36] 0.272 | [37] 0.556 | [38] 0.509 | [39] 0.494 | [40] 0.863 | [41] 0.382 | [42] 0.336 | [43] 0.531 | [44] 0.326 | [45] 0.401 | [46] 0.854 | [47] 0.563 | [48] 0.868 | [49] 0.885 | [50] 0.558 | [51] 0.865 | [52] 0.201 | [53] 0.847 | [54] 0.864 | [55] 0.413 | [56] 0.858 | [57] 0.436 | [58] 0.576 | [59] 0.384 | [60] 0.4 | [61] 0.869 | [62] 0.311 | [63] 0.372 | [64] 0.391 | [65] 0.862 | [66] 0.33 | [67] 0.855 | [71] 0.859

CC1=CC(=O)N(c2ccc(F)c(Cl)c2)C1=O
inactive: [1] 0.966 | [2] 0.974 | [3] 0.964 | [4] 0.971 | [5] 0.975 | [6] 0.966 | [7] 0.976 | [9] 0.979 | [10] 0.986 | [12] 0.978 | [13] 0.983 | [14] 0.97 | [18] 0.974 | [19] 0.96 | [20] 0.975 | [22] 0.967 | [30] 0.975 | [32] 0.953 | [34] 0.987 | [40] 0.974 | [46] 0.962 | [48] 0.973 | [49] 0.982 | [51] 0.963 | [53] 0.973 | [54] 0.973 | [56] 0.966 | [61] 0.98 | [65] 0.964 | [67] 0.97 | [68] 0.974 | [69] 0.976 | [70] 0.973 | [71] 0.966
active: [8] 0.76 | [11] 0.345 | [15] 0.376 | [16] 0.243 | [17] 0.371 | [21] 0.443 | [23] 0.461 | [24] 0.387 | [25] 0.335 | [26] 0.173 | [27] 0.195 | [28] 0.235 | [29] 0.395 | [31] 0.168 | [33] 0.377 | [35] 0.219 | [36] 0.166 | [37] 0.474 | [38] 0.347 | [39] 0.386 | [41] 0.506 | [42] 0.335 | [43] 0.457 | [44] 0.404 | [45] 0.274 | [47] 0.407 | [50] 0.477 | [52] 0.156 | [55] 0.34 | [57] 0.335 | [58] 0.549 | [59] 0.524 | [60] 0.225 | [62] 0.233 | [63] 0.398 | [64] 0.455 | [66] 0.206
